Screens: PubChem, Sanford-Burnham Center for Chemical Genomics
CYP2C19 activ: cytochrome P450 2C19 (human) activation; P33261; recombinant CYP2C19, luciferin-H EGE luminescence; stronger effect = higher value; 0 = fully inhibited enzyme, 1 = untreated enzyme; activation factor at 5 µM; 96,000 tested, under 10 active; AID 1025;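 active = activation factor of at least 2 at 5 µM in the primary screen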;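 note: 0 = wells with 2.5 mM tranylcypromine and 1 = vehicle-only wells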
CYP2C9 inh: blocks human cytochrome P450 2C9. inhibition, % at 5 µM. hit rate 20% among 96,000. CYP2C9 Supersomes, luciferin-H conversion, luminescence. P11712. AID 777;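 active = blocking of liver enzyme CYP2C9 beyond about 50% at 5 µM, limit read from the data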
Mac1 fbg inh: blocks human CD11b/CD18 adhesion to fibrinogen | P05107+P11215 | AID 1497 | inhibition, % at 10 µM | hit rate 0.54% among 93,000 | K562 CD11b/CD18 adhesion to fibrinogen, ATPlite luminescence; Mn2+ added to activate the integrin;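 active = primary inhibition of 50% or more at 10 µM, then 40% or more on retest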
Target sequence (P05107 whole entry, looked up, other chains not shown): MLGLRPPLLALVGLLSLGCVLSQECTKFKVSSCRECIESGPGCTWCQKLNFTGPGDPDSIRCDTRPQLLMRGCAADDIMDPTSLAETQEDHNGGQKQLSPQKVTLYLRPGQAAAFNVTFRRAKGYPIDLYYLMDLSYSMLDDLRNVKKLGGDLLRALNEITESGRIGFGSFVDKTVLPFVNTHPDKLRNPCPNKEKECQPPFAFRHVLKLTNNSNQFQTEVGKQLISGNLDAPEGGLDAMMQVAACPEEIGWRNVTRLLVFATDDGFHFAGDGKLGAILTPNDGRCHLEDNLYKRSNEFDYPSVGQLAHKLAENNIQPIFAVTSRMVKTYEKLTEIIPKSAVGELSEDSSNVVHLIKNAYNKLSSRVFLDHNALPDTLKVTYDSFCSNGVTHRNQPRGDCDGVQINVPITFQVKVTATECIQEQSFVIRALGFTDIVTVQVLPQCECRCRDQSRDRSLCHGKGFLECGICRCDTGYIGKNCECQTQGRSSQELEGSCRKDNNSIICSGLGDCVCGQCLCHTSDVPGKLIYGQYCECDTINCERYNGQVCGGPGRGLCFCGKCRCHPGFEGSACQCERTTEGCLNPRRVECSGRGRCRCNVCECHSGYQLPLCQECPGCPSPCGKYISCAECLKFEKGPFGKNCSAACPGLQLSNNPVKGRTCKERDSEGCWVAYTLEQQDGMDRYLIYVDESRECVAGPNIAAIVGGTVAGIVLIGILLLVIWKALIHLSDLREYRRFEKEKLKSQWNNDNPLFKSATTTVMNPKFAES
Mac1 fbg enh: enhancers of human CD11b/CD18 binding to fibrinogen | activation, % at 10 µM | AID 1499 | K562 CD11b/CD18 adhesion to fibrinogen, ATPlite luminescence | hit rate 0.07% among 93,000;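 active = 10 µM primary screen giving 50% or more activity, confirmed by 40% or more on retest at that dose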
CYP2C19 inh: inhibitors of human CYP2C19. P33261. CYP2C19 Supersomes, luciferin-H EGE luminescence, 30 min. inhibition, % at 5 µM. hit rate 21% among 96,000. AID 778;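 active = CYP2C19 inhibition above a set limit at 5 µM in the primary screen, cut at about 50% in these data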;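 note: plate controls were negative control wells for no effect and 2.5 mM tranylcypromine positive control for full effect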
CYP2C9 act: increases human cytochrome P450 2C9 activity; P11712; recombinant CYP2C9, luciferin-H conversion, luminescence; stronger effect = higher value; factor 1 = untreated enzyme, 0 = blocked; activation factor at 5 µM; hit rate 1.4% among 96,000;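 active = activation factor of 2 or more for CYP2C9 at a 5 µM dose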;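 note: 0 = sulfaphenazole-blocked wells and 1 = vehicle-only wells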
* = called active by the depositor. Compounds with a hit are over-represented: about 28% of the library has one in this group of screens.

For CC1Cc2ccccc2N1C(=O)CSc1nnc2c(n1)[nH]c1ccccc12 (centres undefined) the results were CYP2C19 activ 0.4, CYP2C9 inh 46, Mac1 fbg inh -10, Mac1 fbg enh -2, CYP2C19 inh 55* and CYP2C9 act 0.5.
For CCCC1COC(Cn2cncn2)(c2ccc(C)cc2)O1 (centres undefined) the results were CYP2C19 activ 0.4, CYP2C9 inh 49, Mac1 fbg inh -4, Mac1 fbg enh 8, CYP2C19 inh 58* and CYP2C9 act 0.5.
Screening Cc1ccc(C2CC(c3ccc(Cl)cc3)=NNC2=O)cc1 (centres undefined) returned CYP2C19 activ 0.2, CYP2C9 inh 38, Mac1 fbg inh -11, Mac1 fbg enh 1, CYP2C19 inh 85* and CYP2C9 act 0.6.
For CCOC(=O)C1=C(N)N2C(=O)CSC2=C(C(=O)OC)C1 the results were CYP2C19 activ 1.2, CYP2C9 inh 46, Mac1 fbg inh 1, Mac1 fbg enh -2, CYP2C19 inh -15 and CYP2C9 act 0.5.
`CC(C)(C)c1nc(SCC(=O)Nc2nc3c(s2)CCCC3)c2ccccc2n1` gave CYP2C19 activ 1, CYP2C9 inh 30, CYP2C19 inh -1 and CYP2C9 act 0.7.
For O=c1cc[nH]c2cccc(Cc3ccccc3)c12 the results were CYP2C19 activ 0.7, CYP2C9 inh 2, CYP2C19 inh 26 and CYP2C9 act 1.
CN(C)/C=C(\C=N\OCc1ccc(Cl)cc1Cl)C(=O)Nc1ccc(Cl)c(Cl)c1 was read as CYP2C19 activ 1.1, CYP2C9 inh -11, Mac1 fbg inh 57, Mac1 fbg enh -14, CYP2C19 inh -9 and CYP2C9 act 1.1.
`COc1cc(CNCCO)ccc1OC1CCCC1` gave CYP2C19 activ 1, CYP2C9 inh -5, Mac1 fbg inh -1, Mac1 fbg enh -1, CYP2C19 inh 1 and CYP2C9 act 1.
